Screening data (PubChem BioAssay)
A selection: hits, their analogues and other compounds. The true share with any hit is near 3.8%.
HSF1 inhib: HSF1 inhibition; AID 2098; NIH3T3-HGL HSE-luciferase, MG132-induced, luminescence 8 h; stronger effect = lower value; hit rate 0.77% among 300,000; activity change, negative = inhibition, % at 7.5 µM (by protocol);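 active means more than half of replicate wells show activity change below -50%, luminescence cut by over half; inconclusive means some wells, but at most half, below -50%; inactive means no replicate well below -50%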;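 further: luciferase reports HSF-1 transcriptional activity via heat shock element; 0% = median of DMSO wells and -100% = zero luminescence signal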
HSF1 activator: increases HSF-1 driven luciferase reporter signal. NIH3T3-HGL HSF-1 luciferase reporter, MG132, 8 h; 100% = twice DMSO control signal. activation, % at 9 µM. hit rate 1.7% among 300,000;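 active means mean replicate activation of at least 50% with a set share of replicates each reaching 50%; inconclusive means only one of those two conditions met; inactive means mean below 50% and too few replicates reaching it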;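 further: 0% = median of the neutral control wells and 100% = twice that signal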
MITF act: increases MITF-driven TRPM1 promoter luciferase signal. SK-MEL-5 TRPM1-promoter luciferase, 24 h; % of positive control, neutral wells = 0. activation, % at 12.5 µM. hit rate 0.75% among 300,000. AID 588334;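 active means mean activation of at least 80% with every replicate also reaching 80%; inconclusive means mean reaches 80% but some replicate falls short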;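 further: 0% = neutral control wells and 100% = parthenolide positive control wells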
esBAF inh: SWI/SNF esBAF complex inhibition | hit rate 2% among 350,000 | AID 602393 | reporter increase, % at 12.5 µM | mouse ES cells, Bmi1-luciferase knock-in reporter, 24 h; 100% = twice the neutral-well signal; in the data active means activation above about 40%; inconclusive means no clear call, values can overlap the other calls;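 further: 0% = median of the plate's neutral control wells and 100% = double that signal; a rise in the Bmi1 reporter signal indicates esBAF inhibition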
Wnt act: Wnt/beta-catenin pathway activation; Wnt/beta-catenin reporter cell assay, activator, plate reader; activation, % at 9.35 µM; hit rate 1.2% among 300,000; AID 743398; in the data active means activation above about 30%, passing the limit was not always enough; inconclusive means no clear call, values can overlap the other calls;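 further: 0% = neutral control wells and 100% = positive control wells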
Starred values were filed as active, the others as inactive; ? = inconclusive; / = no result shown.

SMILES	HSF1 inhib	HSF1 activator	MITF act	esBAF inh	Wnt act
O/N=C(/CCc1ccccc1)c1ccc2c(c1)OCCO2	22	55*	92*	46*	9
O=C(Nc1ccc2oc(-c3ccccc3)nc2c1)c1ccncc1	5	6	19	54*	/
N#C/C(=C/c1ccc(N2CCCCCC2)o1)c1ccc(Cl)cc1	90	93*	17	1	/
S=C(c1ccc(-c2ccc(Cl)cc2)o1)N1CCCCC1	62	101*	83*	29	/
CN(CC(=O)NCc1ccccc1)S(=O)(=O)c1cnc[nH]1	/	/	23	-5	-1
Fc1ccccc1-c1cc2ncccc2cn1	/	/	71	30	34*
CCCCOC(=O)CSc1nnc(-c2ccc(Cl)cc2Cl)o1	-3	-14	-11	13	/
Brc1ccccc1-n1nnc(-c2cccnc2)n1	7	-1	?	?	24
CC(C)NC(=O)N(C)C[C@@H]1Oc2ccc(NC(=O)C3CCCCC3)cc2C(=O)N([C@@H](C)CO)C[C@@H]1C	/	/	/	1	/
O=C(CSc1nnc(-c2cccc(Cl)c2)o1)Nc1ccc2c(c1)OCCO2	/	/	88*	32	-2
Oc1csc(Cc2nc(-c3ccc4ccccc4c3)cs2)n1	-2	20	/	69*	/
COC(=O)c1ccc(/C=N/Nc2nc(C)c(C)s2)cc1	-6	-1	/	/	34*
CCC1=C/C(=C/c2sc3ccccc3[n+]2CC)CC(C)(C)C1	36	48	3	/	0
COCCCC1CCN(C(=O)c2cc(COc3cc(C)ccc3C)on2)CC1	25	54*	?	104*	29
Cc1ccc(/C=C2\SC(=S)N(CCCC(=O)Nc3cccnc3)C2=O)cc1	-60*	-70	-22	/	/
Cc1cccc(C2Nc3ccccc3C(=O)N2c2ccccc2)n1 (stereo not drawn)	3	16	-9	2	0
O=C(Nc1ccccc1Cl)c1ccccc1Cl	-3	6	32	14	0
O=C(NC(=S)Nc1ccc(N2CCCCC2)cc1)c1ccco1	20	30	110*	31	28
CC(CCc1ccccc1)NC(=O)CN1CCc2ccccc2C1 (stereo not drawn)	51	94*	5	-4	3
O=C(COC(=O)c1ccc(O)cc1O)Nc1ccc2c(c1)OCCO2	/	/	92*	83*	-3
Cc1noc(C)c1S(=O)(=O)N(C)C[C@@H]1OCCCC[C@H](C)Oc2ccc(NC(=O)C3CCCCC3)cc2C(=O)N([C@@H](C)CO)C[C@H]1C	/	/	/	6	/
N#C/C(=C\c1ccc(OCc2ccc(C(=O)O)cc2)cc1)C(=O)N1CCOCC1	-51*	-51	-83	/	-7
Fc1cc(Br)ccc1COc1ccc(-c2nnco2)cc1	13	39	119*	55*	22
COc1ccc(CCN(Cc2ccccn2)C(=S)Nc2cccc(C)c2)cc1OC	1	10	6	-3	45*
COc1ccc(NC(=O)N(C)C[C@H]2Oc3ccc(NS(=O)(=O)c4ccc(F)cc4)cc3C(=O)N([C@H](C)CO)C[C@H]2C)cc1	/	/	/	-5	/
SMILES	HSF1 inhib	HSF1 activator	MITF act	esBAF inh	Wnt act
COc1ccc(C(=O)N/N=C(/C)c2cccc(NC(=O)c3ccncc3)c2)cc1OC	-4	-7	10	7	3
O=C(NCCc1cccs1)C1CC(c2c(Cl)cccc2Cl)=NO1 (stereo not drawn)	9	6	16	80*	6
CCN1C(=O)c2cccc3c(S(=O)(=O)Nc4ccccc4OC)ccc1c23	27	59*	-1	/	13
Cc1ccc(C(C(=O)NC2CCCCC2)N(C(=O)Cc2c[nH]c3ccccc23)c2ccccc2)o1 (stereo not drawn)	32	58*	-1	6	/
CCOC(=O)CN1C(=O)/C(=C/c2cccc(Br)c2)Oc2ccccc21	0	14	-5	4	-4
Cc1ccc(NC(=S)c2ccncc2)c(C)c1	16	39	8	1	-1
O=C(O)CN1C(=O)/C(=C\c2cccc(OCc3ccccc3F)c2)SC1=S	20	58*	3	10	0
Cc1cccc(C(=O)NCC(=O)N2CC(=O)Nc3ccccc32)c1	-51*	-63	-2	/	-2
Cc1ccc(CSc2nnc(-c3cccs3)n2C)cc1	13	22	41	25	/
Cc1[nH]nc(N)c1N=Nc1ccc(Br)cc1	2	20	/	/	8
CCOC(=O)N1CCN(c2nc(C)c3c(n2)CCCC3=O)CC1	-70*	-77	/	21	17
c1coc(Cn2c(-c3ccco3)nc3ccccc32)c1	18	10	15	13	/
CCOC(=O)CN1C(=O)S/C(=C/c2cc(C)n(C)c2C)C1=O	-40	-57	88*	47*	40*
Cn1cnc(S(=O)(=O)N[C@H]2C=C[C@@H](CC(=O)N3CCN(c4ccccc4)CC3)O[C@H]2CO)c1	/	/	/	-7	/
CO[C@@H]1CN(C)C(=O)c2ccc(NC(=O)C3CC3)cc2OC[C@@H](C)N(CCc2ccccc2)C[C@@H]1C	/	/	/	0	/
COc1ccc(OCCOC(=O)c2cccs2)cc1	18	63*	/	50*	1
CO[C@@H]1CN(C)C(=O)c2cc(NC(=O)Cc3ccccc3)ccc2OC[C@@H](C)N(CC2CC2)C[C@H]1C	/	/	/	2	/
COc1ccc(CCn2cnc3c([nH]c4ccccc43)c2=O)cc1	10	3	-1	/	4
CC(C)Oc1ccc(C(=O)NCCCNC(=O)c2cccnc2)cc1	4	-5	-3	2	38*
CC(C)NC(=O)N(C)C[C@@H]1Oc2c(NC(=O)c3ccncc3)cccc2C(=O)N([C@@H](C)CO)C[C@@H]1C	/	/	/	-1	/
CCOC(=O)C1CCCN(C(=O)CCc2nnc(-c3ccc(C(C)=O)s3)o2)C1 (stereo not drawn)	25	35	68	71*	41*
O=C(O)c1cc(S(=O)(=O)Nc2ccc3c(c2)OCCO3)c(Cl)cc1Cl	-69*	-71	-11	-72	-14
O=c1nc2c(-c3ccccc3F)n[nH]n2c2ccccc12	-7	0	/	22	36*
CC(=O)Nc1ccc2c(c1)C(=O)N(C)[C@@H]1CC[C@H](CC(=O)Nc3cn(C)nc3C)O[C@@H]1CO2	/	/	/	1	/
O=C(OCc1ccccc1)c1ccccc1	0	3	/	14	0
SMILES	HSF1 inhib	HSF1 activator	MITF act	esBAF inh	Wnt act
O=C1CC(c2ccc(O)cc2)Oc2ccccc21 (stereo not drawn)	/	/	83*	24	-2
O=[N+]([O-])c1cccc(-c2cn(-c3ccccc3)c(=S)[nH]2)c1	33	74*	3	12	13
CCC(=O)Nc1ccc2c(c1)C(=O)N(C)C[C@@H](OC)[C@@H](C)CN(C(=O)C1CC1)[C@@H](C)CO2	/	/	/	2	/
Cc1cc(NC(=S)N(Cc2ccc(Cl)cc2)Cc2ccc(C(=O)O)cc2)ccc1Cl	49	80*	15	6	-1
Clc1cccc(Nc2nc(-c3cccnc3)cs2)c1	16	20	43	78*	0
CC(C)(C)C(=O)O/N=C(\N)c1ccc(Br)cc1	-1	-1	23	/	4
CC(=O)Nc1ccc(/C=C/c2nc3ccccc3o2)cc1	22	32	72	-12	52*
Cc1noc(C)c1S(=O)(=O)Nc1ccc2c(c1)C(=O)N([C@@H](C)CO)C[C@H](C)[C@@H](CN(C)C(=O)Nc1ccc(F)cc1)O2	/	/	/	1	/
